# Source: PubChem BioAssay (NCI)
# About 83,000 compounds went through this panel and 20% of them were active in at least one assay; those are over-represented in the sample as a whole.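 Results are percent growth after 48 hours of single-concentration exposure. 100 means growth as in untreated cells, lower positive values show inhibition; negative values down to -100 show cell death.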 Unmarked numbers belong to inactive results. Activity calls are given as the source filed them. The calls were made as follows: active = growth percent below 10; inactive = the rest.
# How the values were obtained:
# Assay in all cases: NCI-60 one-dose screen, 48 h (100 = growth as untreated, 0 = no growth, -100 = all killed)
# Details in all cases: 10 µM unless noted
# NCI-H23 lung = tested on: NCI-H23 lung
# NCI-H226 lung = tested on: NCI-H226 lung
# NCI-H322M lung = tested on: NCI-H322M lung
# HOP-62 NSCLC = tested on: HOP-62 NSCLC
# NCI-H460 lung = tested on: NCI-H460 lung
# HOP-92 NSCLC = tested on: HOP-92 NSCLC
# NCI-H522 lung = tested on: NCI-H522 lung
# A549/ATCC NSCLC = tested on: A549/ATCC NSCLC
# 786-0 renal = tested on: 786-0 renal
# COLO 205 colon = tested on: COLO 205 colon
# DU-145 prostate = tested on: DU-145 prostate
# K-562 leukemia = tested on: K-562 leukemia
# MALME-3M melanoma = tested on: MALME-3M melanoma
# MDA-MB-231 breast = tested on: MDA-MB-231 breast
# RXF 393 renal = tested on: RXF 393 renal
# SF-268 CNS = tested on: SF-268 CNS
# SF-295 CNS = tested on: SF-295 CNS
# SF-539 CNS = tested on: SF-539 CNS
# UACC-257 melanoma = tested on: UACC-257 melanoma
# M14 melanoma = tested on: M14 melanoma
SMILES,growth (NCI-H23 lung),growth (NCI-H226 lung),growth (NCI-H322M lung),growth (HOP-62 NSCLC),growth (NCI-H460 lung),growth (HOP-92 NSCLC),growth (NCI-H522 lung),growth (A549/ATCC NSCLC),growth (786-0 renal) [%],growth (COLO 205 colon),growth (DU-145 prostate),growth (K-562 leukemia),growth (MALME-3M melanoma),growth (MDA-MB-231 breast),growth (RXF 393 renal),growth (SF-268 CNS) [%],growth (SF-295 CNS) [%],growth (SF-539 CNS),growth (UACC-257 melanoma),growth (M14 melanoma)
Cc1ccc2[nH]c(-c3ccc(S(C)(=O)=O)cc3)c(/C=N/N=C(N)N)c2c1,76.4%,76.6%,79%,58.3%,37.9%,59.9%,-7.31% (active),46.2%,44.9,49%,48%,26.3%,52.4%,67.6%,66.8%,62.1,43.2,59.5%,43.1%,32.5%
CO[C@H](C(=O)[C@@H](O)[C@@H](C)O)[C@@H]1Cc2cc3cc(O[C@H]4C[C@@H](O[C@H]5C[C@@H](O)[C@H](O)C(C)O5)[C@H](O)C(C)O4)c(C)c(O)c3c(O)c2C(=O)[C@H]1O[C@H]1C[C@@H](O[C@H]2C[C@@H](O[C@H]3C[C@@H](OC)[C@H](O)C(C)O3)[C@@H](O)C(C)O2)C(O)(O)C(C)O1 (stereo partly drawn),7.35% (active),-20.8% (active),9.68% (active),-3.61% (active),9.9% (active),9.37% (active),-20.2% (active),3.64% (active),11.2,,19.5%,12.1%,-36.8% (active),5.02% (active),-57.9% (active),26.3,12.4,-0.417% (active),-20.5% (active),11.1%
Cn1c(=O)c2c(c3ccccc31)OC(N)=C(C#N)C21C(=O)c2ccccc2C1=O,87.5%,81%,91.5%,80.3%,85%,92.8%,95.9%,95.7%,95.1,,107%,111%,86.5%,81.6%,91%,93,102,91.9%,108%,87.2%
CC(C)c1ccc(C(=O)Nc2sc3cc(O)ccc3c2C#N)cc1,46.2%,58.2%,61.7%,41.1%,23%,79.2%,54.2%,44.6%,31.2,,50.5%,13.8%,39.2%,46.3%,45.2%,44.8,22.2,32.5%,51.3%,5.43% (active)
O=C(CCC(=O)c1nc2ncccc2[nH]1)NN1C(=O)CSC1c1ccc(Cl)cc1 (stereo not drawn),91.4%,95.9%,93.5%,93.9%,102%,111%,83%,97.3%,101,116%,103%,98.2%,93%,98%,103%,91.2,108,103%,105%,98%
N=c1c2c(=N)n3c(nc2nc2n1-c1ccccc1Sc1ccccc1-2)sc1cc(Cl)ccc13,7.38% (active),32.9%,47.1%,76.8%,13.8%,-14.1% (active),4.09% (active),14%,30,44.8%,32.4%,34.9%,12.7%,32.1%,26.5%,38.3,12.8,55.4%,-5.42% (active),28.8%
COC(=O)/C(CCC=C(C)C)=C1\[C@@H](OC(C)=O)C[C@@]2(C)[C@H]1CC(=O)[C@H]1[C@@]3(C)CCC(N4CCCC4)[C@@H](C)[C@@H]3CC[C@@]12C (stereo partly drawn),91.5%,113%,99.6%,102%,101%,77.2%,102%,104%,93.1,106%,101%,12.5%,100%,130%,98.3%,97.6,98.3,102%,110%,93.1%
Cc1cc2nc3c4ccccc4n(CCN(C)C)c3nc2cc1C,8.98% (active),11.3%,0.121% (active),2.09% (active),-32.7% (active),28.1%,-19.1% (active),-33.8% (active),23.2,-29.8% (active),1.97% (active),8.35% (active),-10.5% (active),3.96% (active),8.24% (active),31.2,27.6,12.2%,2.35% (active),13.2%
O=C(O)c1cccc(N/C=C/C(=O)c2cc3cc(Br)ccc3oc2=O)c1,98.1%,94.6%,100%,93.7%,97%,103%,91.8%,92.4%,99.4,,108%,119%,104%,93.6%,107%,90.4,104,96%,99.2%,94.2%
CS(=O)(=O)Nc1cc(-c2ccc3ncnc(Nc4ccc5c(cnn5Cc5cccnc5)c4)c3c2)cnc1Cl,55.8%,76.4%,68.7%,51.2%,79.8%,-10% (active),44.2%,83.7%,62.9,,63.4%,57.7%,5.01% (active),47.6%,44.4%,27.9,81.8,41.4%,64.5%,41%
COc1ccc2cc(Cn3cc[n+](Cc4ccc5ccccc5c4)c3)ccc2c1,36%,49.2%,65.8%,49.8%,38.3%,-11.8% (active),-13.6% (active),57.1%,51,,52.2%,18.4%,24.3%,29.8%,4.94% (active),22.6,67,48.5%,-15.8% (active),17.5%
O=C(CCCCCCN1CC(=O)N2[C@@H](c3ccc(Cl)cc3)c3[nH]c4ccccc4c3C[C@H]2C1=O)NO,71.3%,90.2%,70.3%,66.4%,67.6%,15.3%,38.2%,93.6%,83.9,,73.4%,29.7%,37.2%,50.9%,72.7%,91.2,80.6,63.5%,79.7%,59%
